# Test results from PubChem BioAssay (NCI).
# The panel holds about 83,000 compounds, 20% with a hit somewhere; the sample as a whole holds those more often.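 Each cell line was grown in a 96-well plate and treated with one concentration of compound for 48 hours. Values below 10 were considered active.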 Values without a mark were called inactive. Calls of active or inactive are those of the source.
# Tested on: BT-549 breast
# Assay: NCI-60 one-dose screen, 48 h (100 = growth as untreated, 0 = no growth, -100 = all killed)
# Conditions: 10 µM unless noted
# Description: Growth inhibition of the BT-549 human tumor cell line is measured as a screen for anti-cancer activity. Cells are grown in 96 well plates and exposed to the test compound for 48 hours. Compounds are tested at a single concentration, which is 10^-5 M for most compounds. The reported endpoint is percent growth (GI% or GIPRCNT), where numbers from 0 - 100% represent growth inhibition, and numbers from -100% - 0 represent cell death. For example, a value of 40 represents 60% growth inhibition. A value of 0 means no net growth occurred over the course of the experiment. A value of -40 indicates 40% of cells at the beginning of the experiment died by the end of the experiment. A value of -100 means all cells are dead at the end of the experiment.
# NCI-60 Human Tumor Cell Lines Screen was performed using the standard one-dose NCI protocol, which is described in more detail at https://dtp.cancer.gov/discovery_development/nci-60/default.htm.
# Compounds with GIPRCNT values below 10 were considered active. Activity score was based on GIPRCNT using the following formula: […]
# Score is 0 for GIPRCNT values of 100 or above, 50 for GIPRCNT values of 0, and 100 for GIPRCNT values of -100.
row,Compound,growth
1,CN(C)c1ccc(/C=c2\s/c(=C\C(=O)C(C)(C)C)[nH]c2=O)cc1,97.3%
2,CCN1CCN(Cc2ccc(NC(=O)Nc3cccc(-n4ccc5c(NC(=O)c6ccccc6)nccc54)c3)cc2C(F)(F)F)CC1,89.5%
3,Fc1cccc(F)c1C#Cc1ccc2cccnc2c1,95.6%
4,Cc1ccc2oc(=O)cc(C3C(C#N)=C(N)Oc4c3ccc3ccccc43)c2c1 (stereo not given),70.2%
5,O=C(Nc1cccc(-n2ccc3c(NC(=O)c4ccccc4)nccc32)c1)c1cccc(C(F)(F)F)c1,-6.35% (active)
6,C#C[C@H](O)/C=C/CCCCCCC#C[C@H](O)CC[C@@H](O)C#CCCCCCC/C=C/[C@@H](O)C#C,93.9%
7,Cc1cccc(CC(=O)c2ccccc2)n1,111%
8,c1ccc2nc(Cn3cc[n+](Cc4ccc5ccccc5n4)c3)ccc2c1,33.7%
9,CC(C)(c1ccc(OCC(O)CNCc2ccco2)cc1)c1ccc(OCC(O)CNCc2ccco2)cc1 (stereo not given),88.7%
10,O=C(Nc1ccc(-n2cc(-c3ccncc3)c(-c3ccc(O)c(Cl)c3)n2)cc1)c1cc(Cl)cc(Cl)c1,25.8%
11,O=C(Nc1ccc(-n2ccc3c(NC(=O)c4ccccc4)nccc32)cc1)c1ccc(Cl)c(C(F)(F)F)c1,37.6%
12,C=C1C(=O)O[C@H]2[C@H]1CC/C(COC(=O)CCCC(=O)OC/C1=C/CC[C@@]3(C)O[C@H]3[C@H]3OC(=O)C(=C)[C@@H]3CC1)=C\CC[C@@]1(C)O[C@@H]21,-4.94% (active)
13,CC(=O)Oc1ccc(C(OC(C)=O)OC(C)=O)cc1,94.2%
14,Nc1nc(Cl)c2c(C(F)(F)F)cn(CC3CCNCC3)c2n1,103%
15,CCOc1ccc(NC(=O)Nc2cc(C(C)C)ccc2C)cc1,114%
16,Nc1nccc2c1ccn2-c1cccc(NC(=O)c2ccc(N3CCOCC3)c(C(F)(F)F)c2)c1,-5.74% (active)
17,COc1ccc(Cl)cc1NC(=O)c1cc2c([nH]1)-c1nc(NC(=O)C(C)(C)C)sc1CC2,71.7%
18,O=C(CSc1nnc(-c2cc3c([nH]c4ccccc43)c(-c3cccc(O)c3)n2)n1-c1ccccc1)c1ccccc1,56%
19,O=C(Nc1ccc(Cl)c(Cl)c1)Nc1ccc(Cl)c([N+](=O)[O-])c1,-9.25% (active)
20,COc1ccc2c(c1)nnn1c3ncccc3c(N=O)c21,-11.7% (active)

row,Compound,growth
1,CC(C)Cn1cnc2c3ccccc3nc(NCn3nc(-c4cc(Cl)cc(Cl)c4Cl)oc3=S)c21,97.5%
2,CN1CCN(Cn2nc(-c3cc(F)c(Cl)cc3Cl)n(/N=C/c3ccc(N(C)C)cc3)c2=S)CC1,67.1%
3,COc1cc2ncnc(Oc3ccc(NC(=O)Nc4ccc(C5(C#N)CCCC5)cc4)c4ccccc34)c2cc1OC,86.5%
4,c1ccc2c(c1)Oc1cccnc1-n1nccc1-2,101%
5,O=C1COc2ccccc2C(=O)N1CCCCNc1ccccc1,46%
6,COc1cc(C(=O)C[n+]2ccccc2)ccc1OC(C)=O,94.5%
7,CCN(CC)CCN1C(=O)c2c(c3c4ccccc4[nH]c3c3[nH]c4ccccc4c23)C1=O,83%
8,COc1ccc(-c2[nH]c3ccccc3c2/C=C(\C#N)S(=O)(=O)c2ccccc2)cc1,80.5%
9,c1ccc(CNCCN(CCNCc2ccccn2)Cc2ccc3ccccc3c2)nc1,30.3%
10,O=C(Cn1c2ccccc2c2ccncc21)N/N=C/c1c[nH]c2ccccc12,94.4%
11,COCCNC(C(=O)c1ccccc1)c1ccccc1 (stereo not given),97.6%
12,Cn1c(I)c(C#C[Si](C)(C)C)c(=O)[nH]c1=O,40.7%
13,O=C(N/N=C1\SCC(=O)N1c1ccccc1)c1cc(-c2cc3ccccc3o2)nn1-c1ccccc1,101%
14,C=CCOc1ccc(/C(Cl)=N/N=C(\Cl)c2cc(OC)c(OC)c(OC)c2)cc1,89.5%
15,O=S(=O)(CCN1CCOCC1)Nc1cncc(-c2ccc3ncnc(Nc4ccc(F)c(Cl)c4)c3c2)c1,49.7%
16,O=C(Nc1ccc(-n2ccc3c(NC(=O)c4ccccc4)ncnc32)cc1)Nc1ccc(Cl)c(C(F)(F)F)c1,56%
17,O=S1(=O)N(CCNc2nccc(-c3c(-c4cccc(O)c4)nc4sccn34)n2)CCN1Cc1ccccc1,69.9%
18,COc1ccc(Cl)cc1NC(=O)c1cc2c([nH]1)-c1nc(NC(=O)C(C)C)sc1CC2,105%
19,COc1cc2ncn3c(=O)c4c5c(sc4nc3c2cc1OC)CCCCC5,105%
20,COc1cc(-c2nc3ccccc3s2)ccc1OCc1nc2n(n1)S(=O)(=O)c1ccccc1N2c1ccccc1,104%
